Measurements taken from PubChem BioAssay.
Calls of active or inactive are those of the source. Unless noted, how the calls were made is not given here.

What was measured:
[1] = system: Wnt5a (protein binding on small-molecule microarray); experiment: small molecules binding Wnt5a protein – biophysical, small-molecule microarray, 635/667 nm fluorescence, primary screen (AID 1142); conditions: 635 nm fluorescence, higher = more signal;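 further: fluorescence read at 667 nm with signal to noise per printed feature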
[2] = ATP-based viability of Huh7 replicon cells – cell-based, CellTiter-Glo luminescence, basal, 48 h, cytotoxicity control for HCV replication inhibitor project, primary screen (AID 1143); conditions: higher = more signal, called active from +8 up or from −8 down;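 further: Huh7 hepatoma cells carrying a hepatitis C replication reporter with no stimulus; test concentration not given here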
[3] = Pseudomonas biofilm growth suppression – PAO1 strain, BacTiter-Glo luminescence, LB-PBS, primary screen (AID 1144); conditions: P. aeruginosa PAO1 biofilm, 12 h, higher = more signal
[4] = basal CRE-LacZ reporter activity in PC12 – cell-based, unstimulated, primary screen (AID 1145); conditions: no forskolin, luminescence, 4.5 h, higher = more signal, called active from +8 up or from −8 down
[5] = forskolin-driven CRE-LacZ activity in PC12 – cell-based, CRE-LacZ reporter, forskolin-stimulated, primary screen (AID 1146); conditions: luminescence, 4.5 h, higher = more signal, called active from +8 up or from −8 down;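 further: PC12 cells with 6xCRE LacZ reporter stimulated by forskolin 10 µM; beta-galactosidase reporter signal reflecting CREB driven transcription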
[6] = biological target: Streptavidin (Streptomyces avidinii) (UniProt P22629); experiment: compounds binding control protein streptavidin – biophysical, small-molecule microarray, 635/667 nm fluorescence, artefact control for SMM compound annotation, primary screen (AID 1147); conditions: higher = more signal;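 further: signal reflects streptavidin binding to arrayed compounds as a control protein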
Sequence of Streptavidin (Streptomyces avidinii) (P22629 whole entry, looked up): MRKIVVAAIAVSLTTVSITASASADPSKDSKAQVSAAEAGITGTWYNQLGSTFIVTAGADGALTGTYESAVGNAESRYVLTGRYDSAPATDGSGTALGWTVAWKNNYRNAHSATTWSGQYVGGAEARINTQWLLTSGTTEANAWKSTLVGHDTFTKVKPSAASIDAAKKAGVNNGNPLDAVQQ

[7] = probe aInhba binding on compound microarray – biochemical, small-molecule microarray, 635/667 nm fluorescence, primary screen (AID 1148); conditions: higher = more signal;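 further: score merges 667nm spot fluorescence with signal-to-noise for antibody binding to printed compounds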
Torsin-1A (Homo sapiens) [8] = biological target: Torsin-1A (Homo sapiens) (UniProt O14656); experiment: TOR1A wild-type binding on microarray – cell lysate, small-molecule microarray, lysate, 635/667 nm, primary screen (AID 1149); conditions: COS7 hTOR1A-WT lysate, 635 nm fluorescence, higher = more signal
Sequence of Torsin-1A (Homo sapiens) (O14656 whole entry, looked up): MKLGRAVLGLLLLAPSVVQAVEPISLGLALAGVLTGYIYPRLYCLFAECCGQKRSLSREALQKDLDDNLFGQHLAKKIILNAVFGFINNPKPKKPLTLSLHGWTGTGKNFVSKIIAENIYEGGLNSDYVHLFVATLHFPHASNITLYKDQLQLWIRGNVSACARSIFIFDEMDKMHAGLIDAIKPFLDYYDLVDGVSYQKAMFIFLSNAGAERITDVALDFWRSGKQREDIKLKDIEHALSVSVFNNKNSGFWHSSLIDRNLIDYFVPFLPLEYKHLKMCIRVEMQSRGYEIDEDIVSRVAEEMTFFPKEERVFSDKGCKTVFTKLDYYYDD

Torsin-1A (Homo sapiens) [9] = biological target: Torsin-1A (Homo sapiens) (UniProt O14656); experiment: torsin A mutant lysate binding on microarrays – cell lysate, small-molecule microarray, COS7 lysate, 635/667 nm fluorescence, primary screen (AID 1150); conditions: COS7 hTOR1A mutant lysate, 635 nm fluorescence, higher = more signal;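 further: score pools 667 nm emission and signal to noise measuring lysate protein binding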
[10] = system: Sonic hedgehog protein (Shh); experiment: Sonic hedgehog microarray binding compounds – biochemical, small-molecule microarray, 635/667 nm fluorescence, primary screen (AID 1151); conditions: 635 nm fluorescence, higher = more signal;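 further: Shh protein binding to compounds spotted on small-molecule microarray slides; score combines spot fluorescence intensity with signal-to-noise across triplicate slides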

SMILES | composite z-score [1] | z-score [2] | z-score [3] | z-score [4] | z-score [5] | composite z-score [6] | composite z-score [7] | composite z-score (Torsin-1A (Homo sapiens) [8]) | composite z-score (Torsin-1A (Homo sapiens) [9]) | composite z-score [10]
CCCC[C@@H]1C[C@H]1[C@@H](NC(=O)c1cccnc1)c1ccc(Cl)cc1 | -0.769 | -1.25 (inactive) | -0.128 (inactive) | -0.368 (inactive) | 0.834 (inactive) | -1.44 | -0.335 | -1.57 | -0.419 | -1.35
CC1CC/C=C\[C@H]2OC34C=CCN(Cc5ccccc5)C(=O)[C@H]3N(C(C)CO)C(=O)[C@@H]4C2C(=O)O1 (stereo not given in full) | -0.125 | 0.0111 (inactive) | 0.647 (inactive) | 1.68 (inactive) | -0.0203 (inactive) | -0.556 | -0.0822 | -0.859 | -0.119 | 0.473
O=C1O[C@H](c2ccccc2)[C@H](c2ccccc2)N2[C@H]1[C@@H](C(=O)NC[C@H](O)c1ccccc1)[C@]1(C(=O)Nc3ccc(C#CC4=CCCCC4)cc31)[C@H]2c1ccccc1OCCO | 0.401 | -6.13 (inactive) | -0.297 (inactive) | -0.0784 (inactive) | -0.0119 (inactive) | 0.787 | 0.0659 | 0.0585 | 0.223 | 0.134
COc1ccccc1CN1C(=O)c2ccccc2[C@@]2(Cc3ccccc3N(CCCN(C)C)C2=O)[C@@H]1c1ccc(CO)cc1 | -0.0961 | -4.71 (inactive) | -0.516 (inactive) | -0.0243 (inactive) | -0.926 (inactive) | 0.224 | -0.19 | -0.0118 | 0.0265 | 0.243
CCCCCCc1nc(-c2ccc(-c3ccc(Cl)c(Cl)c3)o2)cc2c1[Si](C(C)C)(C(C)C)O[C@H]2c1ccccc1 | -0.355 | -0.731 (inactive) | -0.206 (inactive) | -0.113 (inactive) | 0.497 (inactive) | -0.711 | -0.0719 | -0.512 | 0.978 | -0.434
CO[C@H]1O[C@H](CO)[C@@H](OC(=O)Nc2ccccc2-c2ccccc2)[C@H](OC(=O)Nc2ccccc2-c2ccccc2)[C@@H]1OC(=O)Nc1ccccc1-c1ccccc1 | 0.689 | -3.41 (inactive) | -0.399 (inactive) | 0.391 (inactive) | 0.0225 (inactive) | 1.08 | 0.173 | 0.1 | 0.53 | 1.37
COc1ccc([Si](C)(C)[C@H]2[C@H](CCO)O[C@@]3(C(=O)N(Cc4ccccc4)c4ccc(N5CCCCC5=O)cc43)[C@@H]2C)cc1 | 0.116 | -7.68 (inactive) | -1.98 (inactive) | 4.22 (inactive) | -1.16 (inactive) | 0.381 | -0.118 | 0.23 | 1.67 | 0.929
CCCCC(=C=CC[C@@H](O)c1cccc(OCCO)c1)C[C@@H](O)c1ccccn1 | 0.252 | -0.19 (inactive) | -1.15 (inactive) | -0.102 (inactive) | 0.786 (inactive) | 1.5 | -0.0331 | 1.67 | 0.416 | 1.86
CCOC(=O)C[C@H]1[C@H](OC(=O)c2ccc(-c3ccccc3)cc2)[C@@H](NC(=O)c2ccccc2)c2cc(OCCCO)ccc2N1C(=O)Cc1ccc(OC)cc1 | 0.0137 | 0.0974 (inactive) | -0.962 (inactive) | 0.0035 (inactive) | -0.701 (inactive) | -0.238 | 0.0001 | -0.0369 | -0.456 | 0.0151
CC(C)[Si](C#CCCCC#N)(O[C@H](c1ccccc1)c1cn(Cc2cccc(Cl)c2)nn1)C(C)C | 0.182 | -2.2 (inactive) | -0.603 (inactive) | -0.215 (inactive) | -0.859 (inactive) | -0.0708 | 0.0614 | 1.42 | 0.392 | 1.21
C[N+](C)(C)CCCCCCNC(=O)[C@H]1C[C@H]2C(=O)N[C@@H](Cc3ccccc3)C(=O)N2[C@H]1c1cccc(OCCO)c1 | 0.385 | -0.236 (inactive) | -0.278 (inactive) | -0.252 (inactive) | -0.54 (inactive) | -0.563 | 0.0176 | 1.12 | 1.24 | 2.08
CO[C@H]1O[C@H](CO)[C@@H](OC(=O)Nc2ccccc2)[C@@H]2OC(=O)[C@@H](Cc3ccc4ccccc4c3)C/C=C/C[C@H](Cc3ccc4ccccc4c3)C(=O)O[C@@H]12 | 0.49 | -3.61 (inactive) | -1.4 (inactive) | 0.502 (inactive) | -0.757 (inactive) | 0.31 | -0.0494 | 0.643 | 1.87 | 0.662
CN(C)CCCCNC(=O)[C@@H]1C[C@@H]2C(=O)N[C@@H](CCCCN)C(=O)N2[C@@H]1c1ccc(O)cc1 | 0.0291 | -0.151 (inactive) | -0.0779 (inactive) | 0.281 (inactive) | -0.773 (inactive) | 0.98 | -0.0403 | 0.584 | 0.435 | 1.23
CN(C)CCCCCCNC(=O)[C@@H]1C[C@@H]2C(=O)N[C@@H](CCCC[N+](C)(C)C)C(=O)N2[C@@H]1c1ccc(O)cc1 | 0.133 | -0.217 (inactive) | 0.0162 (inactive) | 0.155 (inactive) | -0.0457 (inactive) | -0.253 | -0.589 | 0.659 | 0.771 | 1.66
C=CC[C@]1(C(N)=O)N=C(c2ccc(OCCCO)cc2)O[C@H]1c1ccccc1 | 0.555 | -1.01 (inactive) | -0.717 (inactive) | 0.652 (inactive) | -0.806 (inactive) | 0.186 | -0.168 | 2.79 | 2.33 | -0.406
C=CCC(OC(C)=O)[C@@H]1[C@@H](N(Cc2cc3ccccc3o2)C(=O)Cc2ccc(OC)cc2)c2cc(OCCCO)ccc2N1C(=O)c1ccc2ccccc2c1 (stereo not given in full) | -0.252 | -1.58 (inactive) | -0.352 (inactive) | 1.41 (inactive) | 0.368 (inactive) | -0.277 | -0.0791 | -0.748 | -0.502 | 0.688
COC(=O)[C@@]1(Cc2ccccc2)[C@H]2c3cc(C(=O)N(C)C)n(Cc4ccc(OC)c(OC)c4)c3C[C@H]2CN1C(=O)c1ccccc1 | 1.15 | -2.81 (inactive) | 0.655 (inactive) | 0.394 (inactive) | 0.786 (inactive) | 1.43 | 0.498 | 0.406 | 1.16 | -0.735
COC(=O)C(CC#Cc1ccc2c(c1)[C@]1(C(=O)N2)[C@H](c2ccccc2OCCO)N2[C@H](c3ccccc3)[C@H](c3ccccc3)OC(=O)[C@H]2[C@@H]1C(=O)O)C(=O)OC | 0.231 | -0.323 (inactive) | -0.367 (inactive) | -0.375 (inactive) | 1.86 (inactive) | 0.517 | 0.29 | 0.19 | 1.14 | 0.279
CCCCN1CC=CC23O[C@@H]4/C=C\CCCOC(=O)C4[C@H]2C(=O)N(CCCO)[C@@H]3C1=O (stereo not given in full) | -0.311 | 0.275 (inactive) | 0.0302 (inactive) | -0.0778 (inactive) | 0.241 (inactive) | -1.3 | -0.105 | -1.36 | -1.64 | -0.0567
O=C1C2C=CC(C(O)c3c(F)cccc3Cl)N(Nc3ccccc3F)C2C(=O)N1c1ccccc1 (stereo not given) | 0.185 | 1.04 (inactive) | -0.563 (inactive) | 0.243 (inactive) | -0.0389 (inactive) | 0.396 | 0.143 | 0.0354 | 0.301 | -0.356
O=C(NC1CC1)[C@@H]1c2ccccc2C(=O)N(C2Cc3ccccc3C2)[C@H]1c1ccc(CO)cc1 | 0.336 | 0.192 (inactive) | -0.994 (inactive) | 0.854 (inactive) | -0.987 (inactive) | -0.286 | 0.116 | 0.795 | 1.28 | 1.05
O=C(CS)NCCCCCNC(=O)[C@H]1C[C@H]2C(=O)NCC(=O)N2[C@H]1c1ccc(O)cc1 | -0.55 | -0.173 (inactive) | -0.196 (inactive) | -1.49 (inactive) | -0.684 (inactive) | -1.11 | -0.264 | -0.518 | 0.113 | 0.0174
COc1ccc(-c2cc3c(c(Cc4ccccc4)n2)[Si](C(C)C)(C(C)C)OC3)cn1 | -0.153 | -1.03 (inactive) | 0.2 (inactive) | -0.141 (inactive) | 0.877 (inactive) | -0.32 | -0.215 | -0.0113 | -0.729 | -0.093
CC(C)CNC(=O)[C@@]1(Cc2ccccc2I)c2ccccc2C(=O)N(Cc2ccccc2C(F)(F)F)[C@H]1c1ccc(CO)cc1 | -0.0971 | 0.0523 (inactive) | 0.0415 (inactive) | -0.295 (inactive) | 1.04 (inactive) | -0.198 | -0.128 | -0.177 | -0.185 | -0.197
CCCCN1CC=CC23O[C@@H]4C=CCCOC(=O)C4[C@H]2C(=O)N(CCCCCO)[C@@H]3C1=O (stereo not given in full) | -0.276 | 0.342 (inactive) | -0.0153 (inactive) | 0.199 (inactive) | 0.794 (inactive) | -0.525 | -0.233 | 0.226 | 0.735 | -0.198
OCC1C=C(/C=C/c2ccccc2)CN1Cc1ccccc1Br (stereo not given) | 0.307 | -2.1 (inactive) | 0.0784 (inactive) | 0.856 (inactive) | -0.181 (inactive) | 0.828 | 0.126 | -0.205 | 0.818 | 1.39
COCCOC(=O)N1C(=O)[C@@]2(c3cc(C#Cc4ccc(OC)cc4)ccc31)[C@H](c1ccc(O)cc1)N1[C@H](c3ccccc3)[C@H](c3ccccc3)OC(=O)[C@H]1[C@@H]2C(=O)Nc1nc2ccccc2s1 | 0.169 | -1.07 (inactive) | -0.155 (inactive) | 0.182 (inactive) | -0.0609 (inactive) | 0.302 | -0.11 | 0.277 | 0.226 | 1.76
COc1ccc(CCNC(=O)[C@@]2(C)c3ccccc3C(=O)N(c3ccc(C)cn3)[C@H]2c2ccc(CO)cc2)cc1 | -0.49 | -0.998 (inactive) | -0.604 (inactive) | -0.0888 (inactive) | -0.371 (inactive) | -0.712 | -0.183 | -2.16 | -1.44 | -0.797
CCOC(=O)C1=CC[C@H]2C(=O)N(c3ccccc3)C(=O)[C@@H]12 | 0.125 | -0.321 (inactive) | 0.96 (inactive) | 0.836 (inactive) | -0.0473 (inactive) | 0.9 | 0.19 | 0.079 | 1.08 | 0.814
